# The list is not random: actives were taken first. Their share in the collection is about 1.5%.
# HGIII-sPLA2 inh – Blocks human group III sPLA2 activity. Q9NZ20. QFRET BODIPY PC-A2 liposome hydrolysis, fluorescence. inhibition, % at 12.2 µM. 0.56% of 370,000 active. AID 743126;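 active = inhibition above mean plus 3 SD of compounds lying within the high and low control bounds, cut at about 19% in these data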
# Target sequence (Q9NZ20 whole entry, looked up): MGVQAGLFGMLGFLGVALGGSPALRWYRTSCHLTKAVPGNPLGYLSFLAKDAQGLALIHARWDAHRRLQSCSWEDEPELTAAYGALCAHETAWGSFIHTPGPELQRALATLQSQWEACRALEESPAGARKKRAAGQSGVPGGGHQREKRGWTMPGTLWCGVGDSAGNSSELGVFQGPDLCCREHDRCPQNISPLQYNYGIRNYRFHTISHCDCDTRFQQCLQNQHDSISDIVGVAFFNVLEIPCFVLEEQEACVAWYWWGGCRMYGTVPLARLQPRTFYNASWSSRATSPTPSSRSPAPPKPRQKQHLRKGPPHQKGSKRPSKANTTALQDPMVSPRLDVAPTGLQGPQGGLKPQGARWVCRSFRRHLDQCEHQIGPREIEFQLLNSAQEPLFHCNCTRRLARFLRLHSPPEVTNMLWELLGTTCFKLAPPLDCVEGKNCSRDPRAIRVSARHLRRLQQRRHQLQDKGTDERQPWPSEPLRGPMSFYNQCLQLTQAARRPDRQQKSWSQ
# PLC-beta3 inh – inhibitors of human phospholipase C beta3 | Purified PLC-beta3, fluorogenic substrate, fluorescence | Q01970 | inhibition, % at 12.2 µM | 0.18% of 370,000 active; in the data active = inhibition above about 11%
# PLCg1 inh – blocks human PLC-gamma1 enzyme activity; P19174; purified PLC-gamma1, fluorogenic substrate, fluorescence; inhibition, % at 12.2 µM; 0.84% of 370,000 active; in the data active = inhibition above about 9.5%
# DAGLB inhibitor – diacylglycerol lipase beta (human) inhibition; Q8NCG7; HEK293T DAGLB membrane lysate, EnzChek fluorogenic substrate; inhibition, % at 5.17 µM; 0.059% of 340,000 active; AID 504411; in the data active = inhibition above about 34%
# hGIII sPLA2 conf – human GIII-sPLA2 inhibition, confirmation; recombinant hGIII-sPLA2, BODIPY PC-A2 QFRET fluorescence; inhibition, % at 12.2 µM; shares compounds with HGIII-sPLA2 inh; AID 743280; 34% of 2,000 active;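 active = mean inhibition across triplicates above the hit cutoff set in the earlier primary screen, cut at about 19% in these data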
# BODIPY interf – counter-screen for HGIII-sPLA2 inhibitors: 535nm fluorescence interference; shares compounds with HGIII-sPLA2 inh; BODIPY FL product fluorescence interference, QFRET; inhibition, % at 12.2 µM; 8.5% of 2,000 active; AID 743282;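 active = average inhibition above the solvent-only control mean plus 3 SD, cut at about 6% in these data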
# BODIPY interf DR – counter-screen for HGIII-sPLA2 inhibitors: 535nm fluorescence interference, dose response; shares compounds with HGIII-sPLA2 inh; IC50, µM; BODIPY FL product fluorescence interference, cell-free; 240 tested, under 10 active;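 active = IC50 at or below 10 µM; inactive = IC50 above 10 µM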
# Hits are given with their value; . = inactive; / = no result shown.
SMILES,HGIII-sPLA2 inh,PLC-beta3 inh,PLCg1 inh,DAGLB inhibitor,hGIII sPLA2 conf,BODIPY interf,others
COc1cc([N+](=O)[O-])c(OC)cc1SCc1n[nH]c(=S)n1-c1ccc(C)cc1,19,.,.,.,22,.,
COc1ccc(/C=N/NC(=S)Nc2ccccc2)cc1COc1ccc(Br)cc1,.,.,.,.,/,/,
COc1ccc(S(=O)(=O)N2c3ccc(F)cc3CCC2C)cc1 (stereo not drawn),.,.,.,.,/,/,
Cc1ccccc1NC(=O)c1ccc(CN2CC(=O)N3CCCCC3C2=O)cc1 (stereo not drawn),19,.,.,.,.,.,
CN(C)c1ccc(-c2cc(O)c3ncccc3c2)cc1,27,.,.,.,.,.,
Cc1ccc(NC(=S)NNC(=O)CSc2nc3ccccc3c(=O)n2-c2ccc(Cl)cc2)cc1,29.1,.,.,/,24.4,.,
CCOc1ccc(C(=O)Nc2nncs2)cc1OCC,21.6,.,.,.,.,.,
COC(C/C=C/[C@H](O)[C@@H](C)OCc1ccccc1)OC,.,.,.,.,/,/,
COc1ccc(CNC(=O)CCNS(=O)(=O)c2ccc3[nH]c(=O)oc3c2)cc1,.,.,.,/,/,/,
COc1ccc2c(c1)CCC/C2=N\NC(=O)c1ccoc1C,21,.,.,.,.,.,
COC(=O)C1CN(CCc2ccccc2)CCS(=O)(=O)N1Cc1ccc(Cl)cc1 (stereo not drawn),.,.,.,/,/,/,
CN1C(=O)c2cc(NS(C)(=O)=O)ccc2OC[C@H]2O[C@@H](CC(=O)NCc3ccc(-c4ccccc4)cc3)CC[C@@H]21,.,.,.,/,/,/,
Cc1ccccc1N1CCN(C(=O)CCn2nnc3ccccc32)CC1,.,.,.,/,/,/,
CCOc1ccc(OCC)c(NC(=O)CCCN2C(=S)NC(C)(C)CC2C)c1 (stereo not drawn),24.9,.,.,.,23.7,.,
CC(=O)CC[C@H]1CC[C@]2(CCCN(C(=O)C(C)(C)C)C2)O1,.,.,.,/,/,/,
CC(C)(C)c1ccc(OCC(=O)NNC(=S)NC(=O)c2ccccc2[N+](=O)[O-])c(Br)c1,.,.,.,.,/,/,
N#CCCn1c(-c2nonc2NC(=O)c2ccccc2Cl)nc2ccccc21,.,.,.,.,/,/,
CCCNC(=O)c1cc(C2CCCCN2C(=O)c2ccc3ccccc3c2)on1 (stereo not drawn),.,.,.,/,/,/,
Cc1ccc(NC(=O)/C(C#N)=C/c2cn(CC(=O)NCc3ccco3)c3ccccc23)cc1C,.,.,.,.,/,/,
CCn1cc(CNC(=O)c2c(-c3c(Cl)cccc3Cl)noc2C)c(C)n1,20.6,.,.,.,.,.,
Cc1cc(C)nc(Sc2ccc([N+](=O)[O-])cc2[N+](=O)[O-])n1,20,.,.,.,.,.,
O=C1CSc2ccc(C(=O)N3CCCC(C(=O)N4CCOCC4)C3)cc2N1 (stereo not drawn),.,.,.,/,/,/,
Fc1ccc(CSc2ccc(-c3ccc4c(c3)OCO4)nn2)cc1,.,.,.,.,/,/,
O=C(NCC1COCCO1)C1CCN(S(=O)(=O)c2cccs2)CC1 (stereo not drawn),.,.,.,/,/,/,
CN(C)c1ccc(/C=N/NC(=S)NCc2ccco2)cc1,25.9,.,.,.,.,.,
SMILES,HGIII-sPLA2 inh,PLC-beta3 inh,PLCg1 inh,DAGLB inhibitor,hGIII sPLA2 conf,BODIPY interf,others
Cc1ccc(S(=O)(=O)N(C)CCCC(=O)Nc2ccccn2)cc1,20,.,.,.,.,.,
CCOc1cc(C(=O)NC)cc(OCC)c1OCC,19.7,.,.,.,.,.,
CCC(=O)N1CCc2cc(S(=O)(=O)CCC(=O)NCc3ccc(C)cc3)ccc21,.,.,.,.,/,/,
COC(=O)c1ccc(Cn2ccc3ccc(-c4ccc5ccn(C(=O)c6ccccc6OC)c5c4)cc32)cc1,.,.,.,/,/,/,
N#Cc1c2c(c[nH]c1=O)CCN2Cc1ccccc1,20.0,.,.,.,.,.,
C/C(=N\NC(=O)c1ccccc1)c1ccc(NC(=O)c2cccs2)cc1,.,.,.,.,/,/,
C=CCN(CC#Cc1ccc(C)cc1)Cc1ccc(OC)cc1OC,.,.,.,/,/,/,
C/C(=N\Nc1ccc([N+](=O)[O-])cc1)c1ccc(C#N)cc1,.,.,.,.,/,/,
CCOC(=O)N(C)[C@H]1C[C@H]2c3[nH]c4c(-c5ccc6c(c5)OCO6)cccc4c3CCN2C(=O)[C@H]1[C@H](C)O,.,.,.,/,/,/,
COc1ccc(-c2ccc(OC)c([C@H]3[C@H]4C=CC[C@@H](C)[C@@H]4C(=O)N3Cc3ccccc3)c2)cc1,.,.,.,.,/,/,
Cc1ccc(-n2[nH]c(C)c(C=Nc3ccc(S(=O)(=O)N4CCOCC4)cc3)c2=O)c(C)c1,22,.,.,/,.,.,
O=c1cc(-c2ccccc2)[nH]n1-c1nc2ccccc2[nH]1,19,.,.,.,.,.,
C=CCn1c(=S)[nH]c2nc3c(cc2c1=O)CCCC3,23,.,.,.,.,.,
CCCCNCc1nc2ccccc2c(=O)[nH]1,27,.,.,.,.,.,
O=Cc1nc(Nc2cc(F)cc(F)c2)nc(NC2CCCC2)n1,28.5,.,.,/,22.6,.,
CCOc1ccccc1N(CC(=O)NCCOC)C(=O)CCC(=O)Nc1ccccn1,.,.,.,.,/,/,
O=C(CCc1ccccc1-c1ccccc1CCNC(=O)c1ccc(F)c(F)c1)NCc1ccccc1,.,.,.,/,/,/,
CCN(CC)CCCNC(=O)CC1Oc2ccccc2NC1=O (stereo not drawn),.,.,.,/,/,/,
O=C(COC(=O)c1ncc(Cl)c(Cl)c1Cl)Nc1cccnc1Cl,20,.,.,.,.,.,
CC1CC(C)(C)NC(=S)N1CC(=O)NCc1ccccc1Cl (stereo not drawn),30.0,.,.,.,.,.,
O=S1(=O)c2c(cccc2N2CC[C@H](O)C2)OCCCN1C1CC1,.,.,.,/,/,/,
COc1ccc(Oc2c(Cl)cnn(-c3cc(C)cc(C)c3)c2=O)cc1,.,.,.,/,/,/,
N#Cc1c(NC(=O)C2CC(c3ccccc3Cl)=NO2)sc2c1CCC2 (stereo not drawn),.,.,.,.,/,/,
CCCOc1cccc(OCC(=O)Nc2nc3ccccc3[nH]2)c1,25.1,.,.,.,.,.,
O=[N+]([O-])c1ccccc1/C=N/n1c(-c2ccccc2)n[nH]c1=S,20,.,.,.,29,.,
SMILES,HGIII-sPLA2 inh,PLC-beta3 inh,PLCg1 inh,DAGLB inhibitor,hGIII sPLA2 conf,BODIPY interf,others
Cn1c(CSCc2ccc(Cl)cc2)n[nH]c1=S,19.6,.,.,.,.,.,
Cc1cccc(/C=N/NC(=O)c2c(-c3ccccc3)noc2C)c1O,33.9,.,.,.,.,.,
Cc1nn(-c2ccccc2)c2sc(C(=O)NC3CCCCCC3)cc12,.,.,.,/,/,/,
CC(CCl)n1c(=O)c2ccccc2n1C(=O)c1ccccc1 (stereo not drawn),24,.,.,/,.,.,
O=C1CCC[C@H]2Cc3nc4ccccc4cc3C[C@]23CCCN13,.,.,.,/,/,/,
C/C(=N\NC(=S)NCC(C)(C)C)c1cc(F)cc(F)c1O,33.1,.,.,.,42.7,.,BODIPY interf DR=.

# Compound activity deposited in PubChem BioAssay by The Scripps Research Institute Molecular Screening Center.
